Shown are actives, neighbours in structure and some others; about 11% of the full set was active somewhere.
Vaccinia Venus = qHTS for Stage-Specific Inhibitors of Vaccinia Orthopoxvirus: Venus Reporter Primary qHTS | Vaccinia virus Venus reporter expression, fluorescence | Potency, µM (titrated, usually from 36.5 µM), actives largely listed as inhibitors | actives 0.46% (n = 330,000) | AID 720580, 2013; calls by dose curve; tested in A549 cells; note: nearly all actives have a fitted effect of over 30% in size
Pf growth 48h = Primary qHTS for delayed death inhibitors of the malarial parasite plastid, 48 hour incubation | AID 504832, 2011 | P. falciparum luciferase growth in erythrocytes, 48 h | actives 5.9% (n = 310,000) | Potency, µM (highest dose often 28.7 µM), most hits filed as inhibitors
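In quantitative HTS format, infected erythrocytes bearing luciferase-reporter parasites were treated for a single generation at 37 C. Luminescence after adding detection reagent served as the growth measure.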
NS1 inh = qHTS Assay for Inhibitors of Influenza NS1 Protein Function; actives 0.4% (n = 270,000); Potency, µM (doses to about 46.1 µM); calls by dose curve; note: actives are rising curves; nearly all actives have a fitted effect of over 50% in size
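A cell-based growth assay was used: compounds that relieve NS1-induced slow growth of budding yeast raise OD600. Assay medium was yeast nitrogen base with ammonium sulphate and -URA supplement, pH 6.0, with 2% galactose.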
HCV inhibitor = qHTS Assay for Inhibitors of Hepatitis C Virus (HCV). actives 3.4% (n = 340,000). Potency, µM (doses to about 41.8 µM), hits mostly inhibitors. AID 651820, 2012. Huh7.5.1 HCVcc-Cre infection, luciferase reporter, 44 h
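Antiviral activity was scored by luciferase reporter output from cells infected with HCVcc-Cre (~0.5 moi) in presence of compound, 44 h infection period, cells seeded 1,000/well 4 h prior.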
Pf growth 96h = Primary qHTS for delayed death inhibitors of the malarial parasite plastid, 96 hour incubation | P. falciparum luciferase reporter growth, 96 h | Potency, µM (series often up to 28.7 µM), actives largely listed as inhibitors | actives 6.9% (n = 320,000) | AID 504834, 2011
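96 h incubation, 37 C, 5% CO2, of luciferase-reporter P. falciparum-infected RBCs (2% hematocrit, 0.05% parasitemia final) with test compounds; endpoint luminescence.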
VACV mCherry inh = qHTS for Stage-Specific Inhibitors of Vaccinia Orthopoxvirus: mCherry Reporter Primary qHTS; Vaccinia virus mCherry reporter infection, fluorescence; Potency, µM (titrated, usually from 36.5 µM), hits mostly inhibitors; actives 0.63% (n = 310,000); AID 720579, 2013; calls by dose curve; tested in A549 cells; note: nearly all actives have a fitted effect of over 35% in size
Each line names hits and unclear results; the compound was inactive in the other large screens. Unless noted, calls come from the whole dose curve; as a rule, active = well fitted inhibition curve with a large enough effect; inconclusive = small, poorly fitted or top-dose-only effect, or another doubt; inactive = no such curve, though single readings can be large or run the other way.

CCOc1ccc(Nc2nc3cc(S(=O)(=O)N(CC)CC)ccc3o2)cc1	Vaccinia Venus inconclusive, Pf growth 48h 10µM, HCV inhibitor 10µM, VACV mCherry inh inconclusive (no result: Pf growth 96h)
COc1cc(CN2C(=O)C(C)ON=C2c2ncccc2C)cc(OC)c1 (configuration not stated)	none (no result: Pf growth 48h, NS1 inh, HCV inhibitor, Pf growth 96h)
O=C(c1ccccc1Br)N1CCN(c2ccccc2)CC1	none (no result: Vaccinia Venus, Pf growth 96h, VACV mCherry inh)
CCN(CC)S(=O)(=O)c1cccc(-n2c(O)c(C=Nc3ccccc3C(=O)O)c3ccccc3c2=O)c1	Pf growth 48h 13µM, HCV inhibitor inconclusive, Pf growth 96h 7.4µM, VACV mCherry inh inconclusive
COc1ccc(OCCNC(=O)C(c2ccccc2)c2ccccc2)cc1	Pf growth 48h 10µM, HCV inhibitor inconclusive (no result: VACV mCherry inh)
O=C(NCC(c1ccco1)N1CCc2ccccc21)C(=O)Nc1ccccc1 (configuration not stated)	Pf growth 48h 1.3µM, Pf growth 96h inconclusive, VACV mCherry inh inconclusive (no result: NS1 inh)
COc1ccccc1C(=O)NCC(c1cccs1)N1CCc2ccccc21 (configuration not stated)	Pf growth 48h 12µM, HCV inhibitor inconclusive, Pf growth 96h 3.7µM (no result: NS1 inh)
COc1ccc(-n2nc(C(=O)NCC(=O)NC(C)C)c3ccccc3c2=O)cc1OC	none (no result: Vaccinia Venus, Pf growth 48h, VACV mCherry inh)
CC1CN(C(=O)c2cc(-c3ccncc3)nc3ccccc23)CC(C)O1 (configuration not stated)	none (no result: Vaccinia Venus, NS1 inh, VACV mCherry inh)
O=C(N1CCCCC1)C12CC3CC(C1)CC(C(=O)N1CCCCC1)(C3)C2	none (no result: Pf growth 96h, VACV mCherry inh)
Cc1ccc(C)c(NC(=O)COc2cccc3c2CCN(Cc2ccccc2)C3=O)c1	HCV inhibitor inconclusive, Pf growth 96h inconclusive
Cc1ccccc1-n1ncc2c1CC(C)(C)CC2NC(=O)c1snnc1C (configuration not stated)	Pf growth 48h inconclusive, NS1 inh inconclusive, Pf growth 96h 5.9µM (no result: Vaccinia Venus, VACV mCherry inh)
COC(=O)C1=C(C)N(Cc2ccccc2)C(=NCc2ccco2)N[C@H]1c1cccc(F)c1	none (no result: Pf growth 48h, NS1 inh, Pf growth 96h)
COc1ccc(NC(=O)C2CCCN2C(=O)NCc2ccccc2)cc1OC (configuration not stated)	Pf growth 96h inconclusive
Cc1ccc(-n2nc(-c3ccc(N)cc3)cc2N)cc1	NS1 inh inconclusive, Pf growth 96h inconclusive
COc1ccc(-c2noc(C3CCCN(C(=O)CCc4ccccc4)C3)n2)cc1 (configuration not stated)	none (no result: Vaccinia Venus, VACV mCherry inh)
COc1ccc(CCN2C(=O)c3[nH]nc(-c4ccccc4O)c3C2c2cccc(O)c2)cc1OC (configuration not stated)	Pf growth 48h 10.4µM, HCV inhibitor inconclusive, Pf growth 96h 13.1µM, VACV mCherry inh inconclusive
COc1ccc(NC(=O)[C@@H]2CCCN2S(=O)(=O)c2ccccc2F)cc1S(=O)(=O)N1CCCCC1	VACV mCherry inh inconclusive (no result: Pf growth 48h, NS1 inh, Pf growth 96h)
CC1CN(C(=O)COC(=O)c2cc3ccccc3cc2O)CC(C)O1 (configuration not stated)	none (no result: Pf growth 48h, NS1 inh, Pf growth 96h)
COc1ccc2[nH]c(S(=O)Cc3ncc(C)c(OC)c3C)nc2c1 (configuration not stated)	Pf growth 96h 5.9µM (no result: Pf growth 48h)
Cc1ccc(S(=O)(=O)N2CCN(C(=O)C(Cc3ccccc3)NC(=O)c3ccccc3)CC2)cc1 (configuration not stated)	Pf growth 48h inconclusive, Pf growth 96h 8.3µM (no result: Vaccinia Venus, NS1 inh, VACV mCherry inh)
O=C(N/N=C/c1ccco1)C(O)c1ccccc1 (configuration not stated)	Pf growth 48h inconclusive (no result: Vaccinia Venus, VACV mCherry inh)
O=C(CN1CCCC1)NCc1ccccc1	Pf growth 96h 13µM (no result: Vaccinia Venus, VACV mCherry inh)
CCC(C(=O)NCc1ccco1)N(C(=O)CNS(=O)(=O)c1ccc(C)cc1)c1ccccc1OC (configuration not stated)	Pf growth 48h 4.15µM
CC1(C)S[C@@H]2[C@H](NC(=O)[C@H](C(=O)O)c3ccsc3)C(=O)N2[C@H]1C(=O)O	none (no result: Vaccinia Venus, VACV mCherry inh)
CCOC(=O)N1CCC(NS(=O)(=O)c2ccc3c(c2)C(C)(C)C(=O)N3C)CC1	none (no result: Vaccinia Venus, VACV mCherry inh)
O=C(COc1ccccc1Cl)OCc1cc(=O)n2nc(-c3cccs3)sc2n1	none (no result: Pf growth 48h, NS1 inh, HCV inhibitor, Pf growth 96h)
COc1ccc(CCN2C(=O)c3cccc4c(C(=O)N5CCCCC5)ccc(c34)C2=O)cc1OC	Pf growth 48h inconclusive, Pf growth 96h 8.3µM
COc1ccc(-n2nc(C(=O)NCC(=O)NCCC3=CCCCC3)c3ccccc3c2=O)cc1OC	Pf growth 48h inconclusive, HCV inhibitor inconclusive, Pf growth 96h 9.3µM
Cc1ccc(NC(=O)c2c(C)nc3ccccn23)cc1C	none (no result: NS1 inh)
CCn1c(C)c(C)c2cc(C(=O)NCc3ccc(F)cc3)ccc21	none (no result: Pf growth 48h, NS1 inh, HCV inhibitor, Pf growth 96h)
C=CCn1c(SCC(=O)NC(C)(C)C)nnc1-c1ccccc1O	none (no result: Vaccinia Venus, Pf growth 48h, VACV mCherry inh)
C[C@]12CC(O)C3C(CCC4=CC(=O)CC[C@@]43C)C1CCC2c1csc(-c2ccccc2)n1 (some centres not stated)	Pf growth 48h 5.2µM, HCV inhibitor inconclusive, Pf growth 96h inconclusive
CCOC(=O)C(Oc1ccc2c(-c3ccc(OC)cc3)cc(=O)oc2c1C)c1ccccc1 (configuration not stated)	Pf growth 48h inconclusive (no result: Vaccinia Venus, VACV mCherry inh)
NC(=O)c1cnn(C2CCS(=O)(=O)C2)c1 (configuration not stated)	Pf growth 96h inconclusive (no result: NS1 inh)
N=c1c2c3c(sc2ncn1Nc1ccccc1)CCC3	Pf growth 48h 1.65µM, HCV inhibitor inconclusive, Pf growth 96h 2.94µM (no result: Vaccinia Venus, VACV mCherry inh)
CCn1cc(/C=C(\NC(=O)c2ccccc2Cl)C(=O)NCCCn2ccnc2)c2ccccc21	none (no result: Pf growth 48h, NS1 inh, HCV inhibitor, Pf growth 96h)
CC(=O)Cc1cc(O)c2ccccc2c1OC(=O)c1ccccc1	Pf growth 48h 13.1µM, VACV mCherry inh inconclusive
CCOc1ccc(N(CC(=O)N2CCN(c3ccccc3OC)CC2)S(=O)(=O)c2ccc(C)cc2)cc1	Pf growth 48h inconclusive, HCV inhibitor inconclusive, Pf growth 96h 12µM, VACV mCherry inh inconclusive
COc1cc(CO)cc(Br)c1OCC(=O)N1CCCCC1	none (no result: Vaccinia Venus, Pf growth 96h, VACV mCherry inh)
CN(C)c1ccc([N+](=O)[O-])cc1C(=O)NCC(c1ccco1)N(C)C (configuration not stated)	none
Cc1c(C)n(CC(O)CN2CCCCCC2)c2ccccc12 (configuration not stated)	Pf growth 48h inconclusive
CCN(C[C@H]1N[C@@](Cc2ccccc2)(C(=O)OC)[C@H]2C(=O)N(C)C(=O)[C@@H]12)S(=O)(=O)c1ccc(-c2ccccc2)cc1	HCV inhibitor 18µM (no result: Pf growth 48h, NS1 inh, Pf growth 96h)
CC(=O)Nc1ccc(C=NNc2nnc(NN=Cc3ccc(NC(C)=O)cc3)c3ccccc23)cc1	HCV inhibitor 22µM (no result: Pf growth 48h, NS1 inh, Pf growth 96h)
COc1cc(/C=N/NC(=O)c2ccncc2)ccc1OC(=O)c1ccc([N+](=O)[O-])cc1	none
CC(=O)n1cc([C@H]2C=C(C(=O)N3CCN(Cc4ccccc4)CC3)O[C@@H](OCc3ccc(CO)cc3)C2)c2ccccc21	Vaccinia Venus inconclusive, Pf growth 48h inconclusive, HCV inhibitor inconclusive, Pf growth 96h 2.9µM, VACV mCherry inh inconclusive
COc1ccc(OC)c(S(=O)(=O)n2nc(-c3ccccc3)cc2N)c1	Pf growth 96h inconclusive (no result: Pf growth 48h)
CCCc1cc(C(=O)Cc2ccc(C(=O)OCC)o2)c(O)cc1O	Pf growth 48h 11.7µM, Pf growth 96h 11.7µM
CC1CC(C)CC(C)C(O)C(C#N)=CC=CCC(C2CCCC2C(=O)O)OC(=O)CC(O)C(C)C1 (configuration not stated)	Vaccinia Venus 1.1µM, HCV inhibitor inconclusive, VACV mCherry inh inconclusive (no result: Pf growth 48h, NS1 inh, Pf growth 96h)
